Experimental findings from PubChem BioAssay are described below.

The structures appear in SMILES notation. Activity calls are given as the source filed them.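 How the source made its calls, unless noted: active means inhibition above 20% together with a positive visual image hit; inconclusive means visual image hit but inhibition not above 20%; inactive means no visual image hit.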

Assay [1] in a line: inhibitors of TNFa-induced NFkB p65 translocation, primary screen, imaging, HUVEC, MLSMR starter and 10KST1 sets (AID 438).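 Further: compound added about 3h40 before a 20 min TNFalpha stimulation.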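 On inhibition: signal is the nuclear over cytoplasmic p65 intensity ratio per well.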 The note with it: HUVEC TNFa-induced p65 nuclear translocation; cell count: measured here: nuclei count (cytotoxicity indicator), at 2.08 µM; inhibition: at 2 µM, stronger effect = higher value, 0% TNFa-plus-vehicle, 100% no-TNFa wells.
Assay [2] can be described thus: inhibitors of mutant huntingtin aggregation, primary screen, imaging, exon1htt(103Q)mCFP cells, high-content imaging (AID 483;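 active means visual image review flags a hit and inhibition of aggregation exceeds 20%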;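 further: compound exposure lasted 3 days before fixation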;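 on nuclei count: percent of the per-plate median nuclei count of sample wells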). Conditions: exon1htt(103Q)mCFP cell line, aggregate imaging, at 2 µM; inhibition of aggregation: stronger effect = higher value; nuclei count: measured here: cell count, toxicity.
The nature of assay [3]: inhibitors of E-selectin induction by TNFa, primary screen, imaging, HUVEC, immunofluorescence, MLSMR starter and 10KST1 sets (AID 487;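 active means visually confirmed hit in the image check and inhibition above 20%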;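 on inhibition: signal is fraction of cell area covered by stained E-selectin grains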;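 on nuclei count: 100% = median nuclei count of all wells on the same plate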). The note with it: HUVEC TNFalpha-induced E-selectin immunofluorescence imaging, at 2 µM; inhibition: stronger effect = higher value; nuclei count: measured here: cell number, toxicity.
The target in assay [4] is Voltage-gated potassium channel subunit beta-2 (Rattus norvegicus) (UniProt P62483). Briefly: KvBeta enzyme negative modulators, primary screen, biochemical, NADPH fluorescence (AID 622;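 active means fluorescence slope higher than the sample average by over 3 SD, cut at about -0.22 in these data, passing the limit was not always enough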;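 further: slope of raw intensity against log time taken from 70 to 1610 s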). The note with it: recombinant KvBeta, 4-cyanobenzaldehyde reduction, at 10 µM, stronger effect = higher value.
The target is the same in assay [5]. As to the kind of experiment: KvBeta positive modulators, primary screen, biochemical, NADPH fluorescence (AID 623;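 active means NADPH fluorescence slope more negative than the mean of all samples by about 3 SD, 99.7% confidence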;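 further: fluorescence intensity change per second fitted from 20 to 320 s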). The note with it: Recombinant KvBeta, NADPH fluorescence decrease slope, 10 min; at 10 µM; stronger effect = lower value.
The target of assay [6] is Alpha-2C adrenergic receptor (Homo sapiens) (UniProt P18825). As to the kind of experiment: modulators of alpha2C/GIRK thallium flux, primary screen, cell-based, HEK293 alpha2C/GIRK1/2 (AID 624;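 active means fluorescence slope after compound addition differing from the mean of all screened samples at 99.7% confidence, in either direction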;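 further: slope of fluorescence ratio to pre-addition baseline per second over 15 to 24 s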). Conditions: thallium flux BTC fluorescence, at 10 µM, actives lie on both sides.
The nature of assay [7]: inhibitors of Sendai virus-induced IRF3 signaling, primary screen, TLR/RLR signaling modifier project, cell-based, Sendai virus stimulus, luciferase, 10K MLSCN set (AID 602276;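 active means inhibition at or above 50% at 10 µM; inactive means inhibition below 50%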;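 further: firefly luciferase from ISG56 promoter only with Renilla not read in this screen; 0% = Sendai virus plus DMSO and 100% = medium plus DMSO without virus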). Conditions: HEK293 RL24 IRF3 luciferase reporter, at 10 µM, stronger effect = higher value.
Assay [8] in a line: inhibitors of poly I:C-induced TLR3 signaling, primary screen, cell-based, poly I:C stimulus, luciferase, 10K MLSCN set (AID 602277;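 active means inhibition of the reporter signal at or above 50%; inactive means inhibition below 50%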). Conditions: HEK293-TLR3 RL24 IRF3 luciferase reporter, at 10 µM, stronger effect = higher value.

Chain of Alpha-2C adrenergic receptor (Homo sapiens) (P18825 whole entry, looked up): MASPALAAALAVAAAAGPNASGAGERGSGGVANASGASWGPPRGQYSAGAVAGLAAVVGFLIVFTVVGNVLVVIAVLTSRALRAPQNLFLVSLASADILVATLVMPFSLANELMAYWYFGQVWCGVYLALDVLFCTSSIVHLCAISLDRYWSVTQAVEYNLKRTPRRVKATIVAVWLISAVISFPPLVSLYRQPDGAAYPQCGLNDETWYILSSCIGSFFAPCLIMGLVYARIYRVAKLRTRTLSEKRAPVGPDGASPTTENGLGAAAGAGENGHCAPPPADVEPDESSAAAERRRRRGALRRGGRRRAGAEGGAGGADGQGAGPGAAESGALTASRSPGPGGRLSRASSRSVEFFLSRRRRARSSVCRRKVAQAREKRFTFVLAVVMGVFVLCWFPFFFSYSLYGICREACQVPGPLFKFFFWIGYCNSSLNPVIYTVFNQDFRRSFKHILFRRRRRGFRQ
Chain of Voltage-gated potassium channel subunit beta-2 (Rattus norvegicus) (P62483 whole entry, looked up): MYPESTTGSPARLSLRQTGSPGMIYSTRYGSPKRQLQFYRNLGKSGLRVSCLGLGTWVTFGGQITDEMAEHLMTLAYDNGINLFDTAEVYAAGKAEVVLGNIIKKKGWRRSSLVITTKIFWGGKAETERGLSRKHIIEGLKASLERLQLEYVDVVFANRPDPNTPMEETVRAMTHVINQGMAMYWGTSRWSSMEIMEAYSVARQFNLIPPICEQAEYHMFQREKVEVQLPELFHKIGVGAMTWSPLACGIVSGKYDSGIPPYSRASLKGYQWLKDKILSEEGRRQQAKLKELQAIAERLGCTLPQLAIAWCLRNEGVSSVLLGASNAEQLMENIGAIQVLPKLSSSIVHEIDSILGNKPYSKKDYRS

Consider `Cc1ccc(S(=O)(=O)N2CCCC(c3nnc4n3-c3ccccc3SC4)C2)cc1` (stereo not given), for which the cell count in assay [1] came to 431. Also, the inhibition in assay [1] is 3.4% (inactive); in assay [3] it was -34% (inactive); in assay [7] it was 16.2% (inactive); in assay [8] it was 19.1% (inactive). In addition, the inhibition of aggregation in assay [2] was 4.2% (inactive). The results for the nuclei count in assay [2] and in assay [3] were 95.7% and 103%, respectively. Also, in assay [4], the fluorescence slope is -0.67 (inactive). Further, the NADPH fluorescence slope in assay [5] was -3.6e-05 (inactive). Moreover, the slope in assay [6] is 0.00342 (inactive).

Regarding `O=C(CN1CCN(c2nc(-c3ccccc3)cs2)CC1)Nc1ccc2c(c1)OCO2`, the cell count in assay [1] is 529. The inhibition was -11.3% (inactive) in assay [1], -77.7% (inactive) in assay [3], -2.24% (inactive) in assay [7] and -3.31% (inactive) in assay [8]. Besides, the inhibition of aggregation in assay [2] was -0.3% (inactive). Besides, the nuclei count in assay [2] is 106%; in assay [3], 146%. Besides, in assay [4], the fluorescence slope was -0.518 (inactive). For the same compound, the NADPH fluorescence slope in assay [5] was 1.7e-05 (inactive). Further, the slope in assay [6] was 0.00563 (inactive).

On to `CCOc1ccc(C2C(C(=O)OC)=CN(CCOC)C=C2C(=O)OC)cc1`, for which, in assay [1], the cell count came to 298. The inhibition in assay [1] is 6% (inactive); in assay [3], -6% (inactive); in assay [7] it was -9.2% (inactive); in assay [8], 7.51% (inactive). The inhibition of aggregation in assay [2] is -3.4% (inactive). Besides, the nuclei count in assay [2] came out at 105%; in assay [3], 110%. The fluorescence slope in assay [4] was -0.141 (inactive). Further, the NADPH fluorescence slope in assay [5] is -8.2e-06 (inactive). Moreover, the slope in assay [6] was 0.00651 (inactive).

Turning to `Cc1ccc(NC(=O)COS(=O)c2ccc(C)cc2)cc1` (stereo not given), the cell count in assay [1] came to 420. For the same compound, the inhibition in assay [1] is 5.8% (inactive); in assay [3] it was -11.2% (inactive); in assay [7] it was 6.94% (inactive); in assay [8], -1.39% (inactive). Also, the inhibition of aggregation in assay [2] was 2.9% (inactive). The nuclei count stood at 94.3% in assay [2] and 125% in assay [3]. For the same compound, the fluorescence slope in assay [4] is -0.58 (inactive). In assay [5], the NADPH fluorescence slope was -2e-05 (inactive). In assay [6], the slope is 0.00583 (inactive).

On to `CC1(C)NC(=O)N(CC(O)COc2ccc(-c3ccccc3)cc2)C1=O` (stereo not given), for which the cell count in assay [1] was 260. For the same compound, the inhibition is -0.5% (inactive) in assay [1], -18.2% (inactive) in assay [3], -15.6% (inactive) in assay [7] and 1.46% (inactive) in assay [8]. In addition, the inhibition of aggregation in assay [2] was 4.5% (inactive). Also, the results for the nuclei count in assay [2] and in assay [3] were 89.9% and 125%, respectively. For the same compound, in assay [4], the fluorescence slope was -0.425 (inactive). Further, in assay [5], the NADPH fluorescence slope was -6.5e-05 (inactive). For the same compound, in assay [6], the slope was 0.00308 (inactive).

`COc1ccc(CC(=O)OCn2nnc3ccccc3c2=O)cc1`: the cell count in assay [1] is 423. Also, the inhibition in assay [1] is -7% (inactive); in assay [3], -7.5% (inactive); in assay [7], 12% (inactive); in assay [8], 16.4% (inactive). In addition, in assay [2], the inhibition of aggregation was -25.9% (inactive). The nuclei count in assay [2] is 120%; in assay [3] it was 115%. Further, in assay [4], the fluorescence slope is -0.416 (inactive). The NADPH fluorescence slope in assay [5] is -4.2e-05 (inactive). Moreover, the slope in assay [6] is 0.00601 (inactive).

As for `CSc1cccc(NC(=O)CN(C)S(=O)(=O)c2ccccc2)c1`, the cell count in assay [1] is 407. Also, the inhibition in assay [1] is 4.6% (inactive); in assay [3], -183% (inactive); in assay [7], 6.98% (inactive); in assay [8] it was -6.52% (inactive). The inhibition of aggregation in assay [2] is -0.4% (inactive). For the same compound, the nuclei count in assay [2] came out at 103%; in assay [3] it was 111%. Moreover, the fluorescence slope in assay [4] is -0.406 (inactive). Also, in assay [5], the NADPH fluorescence slope was -3.2e-05 (inactive). In assay [6], the slope is 0.00611 (inactive).

Regarding `Cc1cc(=O)oc2ccc(OCC(=O)N(Cc3ccc(F)cc3)Cc3ccco3)cc12`, the cell count in assay [1] is 751. Besides, the inhibition in assay [1] was 2.2% (inactive); in assay [3], -150% (inactive); in assay [7] it was -10.8% (inactive); in assay [8] it was -19% (inactive). In addition, the inhibition of aggregation in assay [2] is -0.1% (inactive). In addition, the nuclei count in assay [2] turned out to be 95.6%; in assay [3], 107%. Besides, in assay [4], the fluorescence slope is -0.493 (inactive). Also, the NADPH fluorescence slope in assay [5] was 2.4e-05 (inactive). The slope in assay [6] was 0.00494 (inactive).

With `CC(=O)N1CCN(c2ccc(NC(=O)c3ccc(C(C)(C)C)cc3)cc2)CC1`, the cell count in assay [1] was 816. Further, the inhibition was 7.3% (inactive) in assay [1], -186% (inactive) in assay [3], -19.2% (inactive) in assay [7] and -42.5% (inactive) in assay [8]. In addition, the inhibition of aggregation in assay [2] is -7.5% (inactive). Besides, the nuclei count is 97.8% in assay [2] and 135% in assay [3]. The fluorescence slope in assay [4] is -0.494 (inactive). Further, the NADPH fluorescence slope in assay [5] was -4e-05 (inactive). For the same compound, the slope in assay [6] was 0.00554 (inactive).

In the case of `Cc1ccc(S(=O)(=O)Cn2nnnc2CN(Cc2ccco2)Cc2cccs2)cc1`, in assay [1], the cell count was determined as 324. The inhibition in assay [1] was -1.6% (inactive); in assay [3], -85.1% (inactive); in assay [7] it was 7.14% (inactive); in assay [8] it was 6.8% (inactive). Also, the inhibition of aggregation in assay [2] was 6.8% (inactive). For the same compound, the nuclei count in assay [2] was 108%; in assay [3] it was 133%. For the same compound, the fluorescence slope in assay [4] was -0.594 (inactive). Also, the NADPH fluorescence slope in assay [5] was -4.2e-05 (inactive). For the same compound, the slope in assay [6] was 0.00355 (inactive).
